Source: PubChem (National Center for Advancing Translational Sciences (NCATS))
BAZ2B block = blocks human BAZ2B; AID 504333; AlphaScreen BAZ2B-H3K14Ac peptide displacement; Q9UIF8; Potency, µM (highest dose often 114 µM), for the others: at the top dose activity change, negative = inhibition, usual class: inhibitors; 4.4% of 360,000 active; further: on the % scale 0 is the no-effect control and ±100 the full control effect; nearly all actives have a fitted effect of over 60% in size
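Compounds, titrated to a top concentration of 110 uM, were incubated 30 min at room temperature with preformed BAZ2B/acetyl-K14 H3 peptide complex (50 nM each). Proximity signal was measured by AlphaScreen after 20 min with beads.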
HP1b binding inh = blocks HP1-beta chromodomain binding to methylated histone tails | P83916 | AlphaScreen HP1-beta / biotin-H3K9me3 peptide binding | Potency, µM (doses to about 114 µM), without a hit: at the top dose activity change, negative = inhibition, usual class: inhibitors | 0.56% of 390,000 active | AID 540317; further: nearly all actives have a fitted effect of over 70% in size
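AlphaScreen: HP1-beta (50 nM) preformed 30 min with biotin-H3(1-18)K9me3 peptide (50 nM) in PBS pH 7.4, 0.01% Tween-20. Compound added for 30 min at RT, then streptavidin donor/nickel chelate acceptor beads (10 ug/mL) for 30 min.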
Sfp inh = blocks B. subtilis Sfp PPTase activity; 3.5% of 310,000 active; AID 1490; Potency, µM, for the others: largest response in the series, negative = inhibition, most hits filed as inhibitors; Q9F4F7; Biochemical Sfp PPTase activity, qHTS;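 further: the enzyme is Sfp with the accession as filed and its product quenches rhodamine fluorescence; 0% = enzyme reaction without inhibitor and -100% = no enzyme wells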
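Sfp 15 nM + cpd, 15 min RT; start w/ rhodamine-CoA 5 uM, BHQ-2-YbbR 12.5 uM (final); 50 mM Hepes pH 7.6, 10 mM MgCl2, 0.01% NP-40, 0.01% BSA; read 525/598 nm at 0 and 30 min.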
L3MBTL1 block = blocks human L3MBTL1. AlphaScreen L3MBTL1–H3K9me1 peptide binding. Potency, µM (highest dose often 57.1 µM), without a hit: top-dose activity, negative = inhibition, hits mostly inhibitors. 0.66% of 230,000 active. AID 485360; further: on the % scale 0 is the no-effect control and ±100 the full control effect; nearly all actives have a fitted effect of over 60% in size
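Read-out is AlphaScreen signal from streptavidin donor and nickel chelate acceptor beads (10 ug/mL final each) bridging L3MBTL1 (50 nM) and biotinylated K9-monomethylated H3(1-15) peptide (75 nM), after 30 min compound exposure at room temperature.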
G9a block = G9a (human) methyltransferase inhibition; G9a H3K9 monomethylation, AlphaScreen, 2 h; Q96KQ7; 8.8% of 350,000 active; Potency, µM (series often up to 102 µM), for inactives: at the highest dose activity, negative = inhibition, usual class: inhibitors; further: on the % scale 0 is the no-effect control and ±100 the full control effect; nearly all actives have a fitted effect of over 75% in size
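Methyltransferase reactions run at room temperature for 2 h (20 nM enzyme, 500 nM biotin-H3K9 peptide, 20 uM SAM) after a 15 min compound preincubation; product detected by AlphaScreen beads and anti-H3K9me1 antibody.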
JMJD2A Tudor = inhibitors of human JMJD2A Tudor domain. AlphaScreen JMJD2A-Tudor / H3K4me3 peptide binding. Potency, µM (top dose mostly 114 µM), for the others: top-dose activity change, negative = inhibition, hits mostly inhibitors. 4.4% of 390,000 active. AID 504339; further: on the % scale 0 is the no-effect control and ±100 the full control effect; nearly all actives have a fitted effect of over 50% in size
Target sequence (O75164 whole entry, looked up, the tested form may be a part): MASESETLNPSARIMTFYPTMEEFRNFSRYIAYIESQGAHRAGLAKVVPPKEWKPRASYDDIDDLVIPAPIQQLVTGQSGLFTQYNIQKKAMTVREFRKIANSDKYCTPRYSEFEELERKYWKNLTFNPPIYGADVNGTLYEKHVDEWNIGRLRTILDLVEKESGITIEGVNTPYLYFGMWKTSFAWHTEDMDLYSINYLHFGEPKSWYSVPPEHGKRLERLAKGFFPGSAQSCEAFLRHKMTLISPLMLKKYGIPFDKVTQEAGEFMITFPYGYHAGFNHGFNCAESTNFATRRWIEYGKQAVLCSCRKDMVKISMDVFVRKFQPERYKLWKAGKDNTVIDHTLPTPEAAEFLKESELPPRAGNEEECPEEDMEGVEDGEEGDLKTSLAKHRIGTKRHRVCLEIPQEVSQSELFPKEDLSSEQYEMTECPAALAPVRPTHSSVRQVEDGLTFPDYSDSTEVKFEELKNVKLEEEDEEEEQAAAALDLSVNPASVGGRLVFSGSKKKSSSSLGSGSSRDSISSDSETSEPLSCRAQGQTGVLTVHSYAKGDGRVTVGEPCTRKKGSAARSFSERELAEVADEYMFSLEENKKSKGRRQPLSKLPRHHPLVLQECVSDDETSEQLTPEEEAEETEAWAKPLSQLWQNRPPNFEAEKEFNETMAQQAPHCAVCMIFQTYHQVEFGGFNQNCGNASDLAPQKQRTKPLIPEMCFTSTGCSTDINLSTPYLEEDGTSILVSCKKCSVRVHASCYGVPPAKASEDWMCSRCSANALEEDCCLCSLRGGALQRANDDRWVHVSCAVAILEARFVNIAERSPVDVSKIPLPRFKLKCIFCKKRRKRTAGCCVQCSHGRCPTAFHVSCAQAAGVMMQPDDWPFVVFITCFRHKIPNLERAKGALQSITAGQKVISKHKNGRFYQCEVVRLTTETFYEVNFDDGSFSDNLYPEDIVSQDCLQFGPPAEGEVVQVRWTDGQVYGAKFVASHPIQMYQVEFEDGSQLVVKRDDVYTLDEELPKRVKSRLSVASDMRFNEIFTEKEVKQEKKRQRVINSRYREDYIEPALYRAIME
Active calls of the source: *; ? = inconclusive; / = no result given; ! = not active in a repeat; [ ] = dose if it differs, or a comment. This is a sample that favours compounds with a hit; in the whole collection about 12% have one here. The call rests on the fitted dose curve; in most records, active means well fitted curve in the direction sought with a large enough effect; inconclusive means small, poorly fitted or top-dose-only effect, or another doubt; inactive means no such curve, though single readings can be large; an effect the other way counts as inactive or inconclusive. Potency means the concentration at half of the fitted maximal effect.

SMILES	BAZ2B block	HP1b binding inh	Sfp inh	L3MBTL1 block	G9a block	JMJD2A Tudor
CCN(CC)CCOC(=O)C1(C2CCCCC2)CCCCC1	?	11.3%	8.1%	-11.4%	33.6µM*!	-31.7%
COc1cc(OC)c(N(C)S(=O)(=O)c2cccc(C(=O)NC3=NCCS3)c2)cc1Cl	-10.8%	29.1%	9.5%	-3.7%	-41.3%	-11.4%
Cn1c(=O)c2c(ncn2CC(=O)N/N=C/C(Cl)=C/c2ccccc2)n(C)c1=O	-24.5%	-3.8%	2.3%	9.5%	19.5%[59 µM]	-28.8%
COc1ccc(NC2CCCN(C(=O)c3ccc(C)nc3)C2)cc1 (centres undefined)	-21.0%	8.4%	13.9%	/	39.8µM*	-14.5%
Cc1cc(Cl)ccc1OCC(=O)N(Cc1ccco1)Cc1ccco1	6.7%	17.2%	/	/	0.6%[59 µM]	-22.0%
O=C(O)c1ccc(S(=O)(=O)N(Cl)Cl)cc1	/	/	-24.6%	/	-10.7%[2.33 µM]	/
CCN(CC)c1ccc(NC(=O)Cn2cc3c(n2)CCCC3)c(C)c1	-27.9%	14.5%	/	/	10µM*	?
CCOc1ccc2nc(SCC(=O)Nc3cccc(S(=O)(=O)NC4=NCCCCC4)c3)[nH]c2c1	-16.2%	9.8%	-21.7%	1.9%	44.7µM*	-29.5%
C[C@H]1CN(C2CCCCC2)C(=O)[C@@H]1CC(=O)NCc1ccccc1	-2.3%	30.3%	11.4%	9.6%	?	-9.7%
O=C(Cc1c(F)cccc1Cl)Nc1ccccn1	?	25.2%	18.1%	-2.6%	5.7%[59 µM]	-0.7%
CC(C)[C@@H](CC(=O)N[C@@H]1CCNC[C@H]1C(=O)N[C@H](CC(=O)N[C@@H](CCC(=O)O)CC(=O)O)Cc1c[nH]c2ccccc12)NC(=O)C[C@H](Cc1c[nH]c2ccccc12)NC(=O)[C@@H]1CNCC[C@H]1N	/	/	-11.7%	/	/	/
CCN1CCN(c2c(C(=O)c3ccc(OC)cc3)cnc3ccccc23)CC1	-10.0%	60.6%	18.5%	/	50.1µM*	-10.7%
CC(C)Oc1ccccc1OCCN(C)C	44.7µM*	?	-54.4%	5.1%	12.6µM*	31.6µM*
CC(=O)C1=C(Nc2ccc(C)cc2)CC(C)(O)C(C(C)=O)C1c1ccco1 (centres undefined)	79.4µM*	2.0%	16.3%	/	-8.0%[12.7 µM]	-15.7%
COc1ccc2c(c1)/C(=N/OC(=O)c1cccs1)CCC2	23.4%	72.4%	-14.7%	/	69.8%[59 µM]	43.6%
CCn1cc(S(=O)(=O)c2cc(C)cc(C)c2)c(=O)c2cc(F)c(N3CCN(c4ccccc4)CC3)cc21	-7.4%	18.3%	/	/	-3.3%[59 µM]	-5.0%
CC(=O)C(Sc1nc(-c2ccccc2Cl)nc2c1c(=O)n(C)c(=O)n2C)C(=O)N(C)C (centres undefined)	1.4%	22.6%[57 µM]	/	/	-40.7%[59 µM]	-15.6%
N=c1c[n+](N2CCOCC2)[n-]o1	50.1µM*	2.2%	-10.9%	-6.4%	8.91µM*!	56.2µM*
CCC(=O)Nc1nc2ccc(NC(=O)COc3ccccc3)cc2s1	-17.3%	36.3%	0.9%	/	79.4µM*	-0.8%
Nc1cc2c(cc1C(=O)c1cccc(Br)c1)OCCO2	35.5µM*	?	-12.9%	?	17.8µM*	44.7µM*
C=CCCC(=O)Nc1nc(C)c(-c2csc(Nc3ccc(Cl)cc3Cl)n2)s1	?	?	-22.1%	-18.1%	7.08µM*	?
CN(C)c1ncnc2c1NC1=C(S2)C(=NCCCC(=O)O)CC(C)(C)C1	?	29.8%	22.4µM*	2.7%	?	-18.2%
COC(=O)c1scc(S(=O)(=O)C(C)C)c1N/N=C(\C#N)C(=O)c1ccc(Cl)cc1	-33.3%	-5.6%	-7.7%	-24.8%	50.1µM*	?
Cc1sc2nc(SCc3nc(-c4ccccc4)no3)n(-c3ccccc3)c(=O)c2c1C	1.0%	20.8%	-5.8%	-18.7%	3.16µM*	11.6%
CN1CCc2c(sc(/N=C/c3cc(C(C)(C)C)ccc3O)c2C#N)C1	?	-14.3%	70.8µM*	-26.0%	?	?
SMILES	BAZ2B block	HP1b binding inh	Sfp inh	L3MBTL1 block	G9a block	JMJD2A Tudor
O=C1C(=O)N(Cc2ccncc2)C(c2cccc(O)c2)/C1=C(\O)c1ccc2c(c1)OCCO2 (centres undefined)	?	12.9%	-12.3%	/	44.7µM*	-22.1%
CCO/C=C1\SC(=S)N(c2ccc(Cl)cc2)C1=O	-36.0%	-14.9%	?	-18.9%	?	-29.0%
CC(C)c1ccc(NC(=S)NCCc2c[nH]c3ccccc23)cc1	35.5µM*	?	13.9%	-12.3%	44.7µM*	?
O=C(Cc1ccccc1)NC1c2ccccc2-c2ccccc21	-1.4%	29.0%	79.4µM*	-1.0%	?	-7.7%
CCCC(=O)Nc1nnc(SCC(=O)N2C(C)CCCC2C)s1 (centres undefined)	-0.7%	25.2%	15.4%	/	5.9%	-5.7%
CC(=O)c1cccc(NC2c3ccccc3C(=O)N2Cc2ccc3c(c2)OCO3)c1 (centres undefined)	-2.0%	25.0%	3.4%	15.0%	?	-17.4%
O=C(CSc1ccccc1F)Nc1ccc(N2CCOCC2)cc1	13.2%	29.1%	/	-1.0%	?	-15.8%
O=C(CC1OCC2CCCN2C1=O)Nc1ccc([N+](=O)[O-])cc1 (centres undefined)	1.7%	36.8%	-0.4%	/	8.91µM*	-7.0%
Cc1cc(C)n2[nH]c(=O)c(N=Nc3ccccc3)c2n1	?	-1.7%	-0.7%	/	7.94µM*	?
COC(=O)c1ccccc1NC(=O)COC(=O)CSc1nnc(N)s1	-4.0%	25.1%	-0.7%	/	28.2µM*	-23.1%
O=C(NCc1cccs1)C1CCN(C(=O)N2CCOc3ccc(Cl)cc32)CC1	?	10.7%	/	/	?	-34.2%
COc1ccc(C2/C=C\CN(C(=O)C3CCCC3)C(C)C(=O)N2Cc2ccc(F)cc2)cc1 (centres undefined)	/	36.6%	-3.4%	/	/	-18.6%
CCCCOc1ccc(-c2nc(SCC(N)=O)n[nH]2)cc1	8.7%	24.2%	10.3%	2.0%	2.2%	-18.3%
CC(C)(C)C(=O)Cn1ncc(Cl)c(Cl)c1=O	-0.3%	45.9%	22.2%	29.6%	-4.3%	-12.1%
Cc1nn(C(C)C)c(C)c1CN1CCN(Cc2ccsc2)C(CCO)C1 (centres undefined)	-1.2%	20.3%	17.4%	3.2%	2.5%	-11.4%
Cc1ccc2nc(NC(=O)C3=NN(c4ccccc4)C(=O)CC3)sc2c1	3.3%	24.4%	0.5%	-8.7%	-26.1%	-18.1%
CC1CCN(c2ccc(C(=O)Nc3ccc4c(c3)OCO4)cc2[N+](=O)[O-])CC1	?	?	11.8%	-23.1%	?	?
CCCCCN1C(=O)/C(=C/c2c(N3CCc4ccccc4C3)nc3ccccn3c2=O)SC1=S	/	?	/	/	/	39.8µM*
